Screening data from PubChem BioAssay.
A selection: hits, their analogues and other compounds. The true share with any hit is near 19%.
HT1080NT lethal: qHTS for induction of synthetic lethality in tumor cells producing 2HG: qHTS for the HT-1080-NT fibrosarcoma cell line | HT-1080-NT fibrosarcoma viability, CellTiter-Glo ATP luminescence, 48 h | Potency, µM (highest dose often 46.1 µM), actives largely listed as cytotoxic | actives 1.6% (n = 360,000) | AID 686970, 2013;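 also: NT is the 2HG producing partner of a matched IDH1 knockdown line; nearly all actives have a fitted effect of over 55% in size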
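HT-1080-NT; 750 cells/well; 5% FBS RPMI; 48 h compound, 37 degrees C; CellTiter-Glo luminescence; curve fitting and curve-class assignment.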
HT1080 IDH1KD tx: qHTS for induction of synthetic lethality in tumor cells producing 2HG: qHTS for the HT-1080-IDH1KD cell line; HT-1080 IDH1 knockdown viability, ATP luminescence, 48 h; Potency, µM (series often up to 46.1 µM), actives largely listed as cytotoxic; actives 2% (n = 360,000); AID 686971, 2013
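Using the IDH1-knockdown HT-1080 line run in the same batch and compound series as the NT line, viability after 48 h at 37 °C was determined by CellTiter-Glo luminescence and expressed as % activity.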
IL-1B inflam inh: qHTS for Inhibitors of Inflammasome Signaling: IL-1-beta AlphaLISA Primary Screen; activity change, % at 57.5 µM; THP-1 LPS/ATP IL-1B secretion, AlphaLISA, 16 h; hits give low values; actives 4.7% (n = 360,000); in the data active = activity change below about -50%; inconclusive = mostly about -30% to -49%
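THP-1 cells pretreated 1 hr with compounds (up to 57.5 uM final), then stimulated with LPS (250 ng/mL final) plus ATP (1.25 mM final); secreted IL-1B measured by AlphaLISA after 16 hr, decreased signal indicating inhibition.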
TDP1 cell noCPT: qHTS for Inhibitors of human tyrosyl-DNA phosphodiesterase 1 (TDP1): qHTS in cells in absence of CPT; actives 15% (n = 420,000); DT40 Tdp1-/- hTDP1 cells, no CPT, ATP luminescence, 48 h; Potency, µM (top dose mostly 46.2 µM), usual class: inhibitors; also: nearly all actives have a fitted effect of over 55% in size
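Stably hTDP1-transfected Tdp1-null chicken DT40 cells were treated with library compounds minus camptothecin and grown for at least 48 hr at 37 °C, after which cellular ATP was quantified by luminescence.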
DT40 TDP1 CPT: qHTS for Inhibitors of human tyrosyl-DNA phosphodiesterase 1 (TDP1): qHTS in cells in presence of CPT; Potency, µM (titrated, usually from 46.2 µM), usual class: inhibitors; chicken DT40 Tdp1-/-;hTDP1 cells + 20 nM CPT, ATP luminescence, 48 h; actives 12% (n = 420,000); AID 686979, 2013; also: nearly all actives have a fitted effect of over 55% in size
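Chicken DT40 Tdp1-/- cells stably complemented with human TDP1 were seeded at 400 cells/well in medium containing 20 nM camptothecin, exposed to pin-transferred compounds, and grown at 37 °C for at least 48 hr. Viability was read as ATP luminescence.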
Numbers stand for hits; - = inactive; ? = inconclusive; . = no result given; [ ] = remark or other dose. Unless noted, calls follow the shape of the dose curve; as a rule, active = well fitted curve in the direction sought with a large enough effect; inconclusive = small, poorly fitted or top-dose-only effect, or another doubt; inactive = no such curve, though single readings can be large; an effect the other way counts as inactive or inconclusive.

SMILES | HT1080NT lethal | HT1080 IDH1KD tx | IL-1B inflam inh | TDP1 cell noCPT | DT40 TDP1 CPT
CCOC(=O)c1sc(NC(=O)c2ccc(Br)o2)cc1C | - | - | ? | 16µM | ?
COc1cc(C(=O)NC(=S)N(C)Cc2ccccc2)cc(OC)c1OC | - | - | - | 8.2µM | 20.6µM
Cc1cc(C)cc(N(C(=O)c2ccc(Br)o2)C2C=CS(=O)(=O)C2)c1 (centres undefined) | - | - | - | ? | -
Cc1ccc(Cl)cc1-c1cc(C(=O)N2CCN(c3ccncc3)CC2)[nH]n1 | - | - | ? | ? | ?
O=C(Cn1c(-c2ccccc2)c[n+]2ccsc12)c1ccc([N+](=O)[O-])cc1 | ? | ? | - | 23µM | 23µM
Cc1ccc(Nc2c(-c3ccc(O)cc3)nc3cccc(C)n23)cc1 | . | . | . | ? | 23µM
COc1ccc(NC(=O)n2ncc3cc(Cl)ccc32)cc1OC | - | - | - | - | -
CN(Cc1ccccc1)C(=O)c1cc2c(s1)-c1ccc(Cl)cc1SC2 | . | . | . | 23µM | ?
CC(=O)c1cccc(N/C=C\C(=O)c2ccc(C)cc2)c1 | - | - | - | ? | -
Cc1cccc(Nc2nc(N)nc(N)c2N=O)c1 | - | - | -57 | 21µM | 26µM
Clc1ccc(C2=C3CCCCn4c(-c5ccccc5)c[n+](c43)C2)cc1 | ? | ? | - | ? | ?
COc1ccccc1C(=O)NCC(=O)N/N=C/c1ccc2c(c1)OCO2 | ? | 21µM | - | ? | ?
CCOCCCNC(=S)N1CCCN(c2nc3cc(C)ccc3cc2C#N)CC1 | ? | - | - | - | -
CC(=O)Nc1ccc(-c2nnn(CC(=O)c3ccc(F)cc3)n2)cc1Cl | - | - | ? | - | -
CN(C)c1cccc(C(=O)OCC(=O)N(C)c2ccccc2)c1 | - | - | - | - | -
C=Cc1ccc(CC2(C)C(=O)Nc3ccc(-c4cccnc4)cc32)cc1 (centres undefined) | ? | - | - | 4.6µM | ?
CCCc1c(C(=O)N/N=C(\C)c2ccccn2)nnn1-c1nonc1N | ? | ? | - | 1.6µM | 2.6µM
CC(C)OC(=O)N(C)C[C@@H]1OCc2cn(nn2)CCCC(=O)N([C@@H](C)CO)C[C@H]1C | - | - | - | - | -
O=[N+]([O-])c1cc(S(=O)(=O)N2CCCC2)ccc1NN=C1CCCCC1 | - | - | - | - | -
CC[C@]12c3[nH]c4ccc(Cl)cc4c3CCN1C(=O)[C@@H](CC(=O)NCCN1CCOCC1)C[C@@H]2C(=O)N1CCN(C(=O)c2ccco2)CC1 | - | - | - | - | -
Cc1cccc(NC(=O)CCc2ccc(N3C(N)=NC(N)=NC3(C)C)cc2)c1 | 1µM | 0.46µM | - | 0.37µM | 0.33µM
Cc1c(C(=O)N2CCC2)oc2c(F)cccc12 | - | - | - | - | -
CCc1ccc(NC(=O)c2ccc3c(O)c(S(=O)(=O)c4ccccc4)c(=O)[nH]c3c2)cc1 | . | . | . | - | -
CC(C)C1Oc2ccccc2N(CC(=O)N(Cc2ccncc2)Cc2ccco2)C1=O (centres undefined) | - | - | ? | - | -
CCOC(=O)c1c(NC(=O)COc2ccccc2F)sc2c1CC(C)(C)NC2(C)C | - | - | - | 13µM | 9.2µM
SMILES | HT1080NT lethal | HT1080 IDH1KD tx | IL-1B inflam inh | TDP1 cell noCPT | DT40 TDP1 CPT
O=C(NCCc1ccccc1)c1cc(-c2ccc(Cl)cc2)on1 | . | . | . | - | -
Cn1c(Cc2csc(N)n2)nnc1SCC(=O)NCc1ccccc1 | ? | - | - | - | -
O=C(CN1CCC(NC(=O)C2CC2)CC1)Nc1cccc(F)c1 | - | - | - | - | -
COc1cc(CC(=O)OCC(=O)Nc2cc([N+](=O)[O-])ccc2Cl)cc(OC)c1OC | - | - | - | - | -
O=[N+]([O-])c1cccc(/C=C/c2ccc3cccc(O)c3n2)c1 | ? | ? | - | 3.66µM | 4.61µM
COc1ccc(S(=O)(=O)N2CCOCC2)cc1NC(=O)CSc1ccc(F)cc1 | - | - | - | ? | -
CCN(c1ccccc1)S(=O)(=O)c1cc(Br)cc2c1N(C(=O)C1CC1)CC2 | . | . | . | 18µM | 16µM
CCOC(=O)COc1c(Br)cc(/C=C2\SC(=O)N(CC(=O)N3CCCC3)C2=O)cc1OC | - | - | -51 | - | -
CCn1c(C(=O)NCc2ccccc2Br)cc2oc3ccccc3c21 | - | ? | . | - | 20.6µM
CCn1c(=O)c(C(=O)NNC(=O)c2ccccc2F)c(O)c2ccccc21 | ? | - | - | 18.4µM | ?
Cc1c(C(=O)N2CCC(C)CC2)sc2ncnc(N3CCN(c4ccccc4)CC3)c12 | - | - | - | - | -
CNC(=O)c1[nH]nc2c1CCc1cc(OC)ccc1-2 | - | - | ? | ? | ?
COC(=O)c1ccccc1NC(=O)c1ccc2c(c1)CCN2S(=O)(=O)c1ccc(C)cc1 | . | . | . | ? | -
Cc1ccc(C)c(S(=O)(=O)N2CCCCC2CCNC(=O)C(=O)NCc2ccccn2)c1 (centres undefined) | - | - | - | ? | ?
O=C(CCN1C(=O)C2CC=CCC2C1=O)Nc1nc(-c2ccc(F)c(F)c2)cs1 (centres undefined) | - | - | - | - | 13µM
CN(C)CCCNC(=O)c1cc(Br)ccc1O | - | - | . | - | -
COc1cc(C)ccc1OCc1cc(C(=O)N(Cc2c(C)nn(C)c2C)C2CC2)no1 | - | - | - | 16.4µM | ?
Cc1ccccc1NC(=O)CSc1nc(=O)n(CCN2CCOCC2)c2c1CCC2 | . | . | . | - | -
COc1ccc(OC)c(Nc2cc(C)c3ccccc3n2)c1 | ? | ? | - | ? | ?
O=C(NC1CC2CCCC(C1)N2C(=O)Nc1ccccc1Cl)C1CC1 (centres undefined) | - | - | - | - | -
c1ccc(-c2nc3c4ccccc4ccn3c2Cc2ccsc2)cc1 | - | - | - | 16µM | 23µM
CCc1cccc(C)c1NC(=O)C(CC)Sc1nncn2c1cc1occc12 (centres undefined) | . | . | . | 20.6µM | 20.6µM
COc1cc(F)c(C2=CC(=O)C[C@H](c3ccc(F)cc3)C2)cc1F | - | - | - | - | ?
CCOC(=O)N1CCN(C(=S)Nc2cc(S(=O)(=O)N3CCOCC3)ccc2Cl)CC1 | - | - | - | 18µM | ?
CCOc1ccc(NC(=O)N(C)CCc2c(C)nn(C)c2C)cc1 | . | . | . | - | -
CC(C)(C)NC(=O)c1oc2ccccc2c1COc1ccccc1 | - | - | - | 13µM | ?
O=C(c1ccc(-c2cccc([N+](=O)[O-])c2)o1)N1CCN(c2ccc([N+](=O)[O-])cc2)CC1 | - | - | - | 4.1µM | 6.5µM
